From the supplement of paper PMC6555819

Experiments:
Assay in all cases: PBM binding z-score (relative to random genomic background probes); higher = stronger binding; sequences stand for … in GC…GCGATTGACAGCGTAGAATGAAGG
[1] = test system: RARb homodimer (NR concentration 270 nM)
Method in brief: (§1)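 Custom Agilent 4×180K protein-binding microarrays carried double-stranded probes, each with a 34-nt variable region. These regions held direct-repeat seeds, single-nucleotide variants, half-site ablations and random human genomic background sequences. Ligand-free nuclear receptor dimers were incubated on the arrays for 1 h, antibodies against each partner (one per run) detected binding, and scanned fluorescence was regression-normalized. Binding z-scores take the random background probes as reference.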

[2] = test system: RARg:RXRa (NR concentration 270 nM, RXRa partner concentration 90 nM)
Method in brief: as §1

[3] = test system: RARg homodimer (NR concentration 270 nM)
Method in brief: as §1

[4] = test system: RXRa DBDmut IVT, anti-RXR (DBD mutation: RXRa K156A/R161A, NR concentration 90 nM)
Method in brief: as §1

[5] = test system: RXRa homodimer (NR concentration 180 nM)
Method in brief: as §1

[6] = test system: THRa:RXRa (NR concentration 90 nM, RXRa partner concentration 90 nM)
Method in brief: as §1

[7] = test system: THRa homodimer (NR concentration 90 nM)
Method in brief: as §1

[8] = test system: VDR homodimer (NR concentration 270 nM)
Method in brief: as §1

[9] = test system: VDR:RXRa (NR concentration 270 nM, RXRa partner concentration 90 nM)
Method in brief: as §1

Sequence	PBM binding z-score [1]	PBM binding z-score [2]	PBM binding z-score [3]	PBM binding z-score [4]	PBM binding z-score [5]	PBM binding z-score [6]	PBM binding z-score [7]	PBM binding z-score [8]	PBM binding z-score [9]
TTACCAAGGTGAAGGTCGTGGATCCCTCTGTAGA	2.22	1.86	1.49	0.01	2.63	2.79	1.11	0.222	
CCTACTGGGCCAAAACGGTCATTGATGCCGATAA	1.39	0.276	0.635	-0.682	-0.274	-0.206	-0.538	-0.184	
TAGCCTAGGACATGCGGGCCAGTATAGTGTCGGC	-0.329	-0.38	0.0739	-1.32	-0.25	0.348	-0.342	-1.08	
CAAACTAGGTCACGAAAGGTCAAAATCGAATGAC	5.7	7.53	8.09	2.25	8.44	4.89	2.42	3.13	
AGTCAAAGTTCACTAGGTTACGTAAGATTCAGCT	4.27	5.33	6.12	4.29	4.53	2.55	0.508	3.98	
ATATGTAGGTTTGGGTCATTCAGAAAGTAGGGAA	2.2	1.92	1.33	1.36	2.05	2.74	2.23	2.22	
TAGCCTAGGTGATTGGGCCAGTATAGTACGCATC	-0.159	-0.276	-0.119	-0.669	-0.198	-0.224	-0.512	-0.67	
CCGAGTAGATTACGAGGGGGCATTCAGTGCGAAT	1.12	1.31	0.84	1.36	0.919	1.85	-0.0543	3.03	
CTATGTAGATTAAGGGGGTCATTCAGTTTGAAAG	3.68	4.14	2.94	2.82	5.19	3.74	2.37	5.58	
TCTTGTTGATCAAAGGTTAAGAAAGCCGAAGCCT	1.89	1.64	1.11	0.76	2.64	1.58	-0.291	0.435	
CCGAGTAGGTTACGAGGGGGCAGTCAGTGCGAAT	2.02	2.81	2.42	0.582	1.55	3.29	0.478	1.68	
CTATGTAGGTTAAGTGGGTCATTCAGTTTGAAAG	2.4	1.97	1.95	0.703	1.73	1.97	0.347	2.29	
CCTTACGGGTCAGTGACAGGTTATAGCATTTGGA	2.85	4.61	3.43	1.05	3.29	2.15	0.134	0.572	
CTATGTAGGTTAAGGGGGTCATTCAGTTTGAAAG	3.93	5.34	4	2.56	6.26	3.95	2.19	4.98	
ATATGTAGGTCAGCTGGGGTCATTCAGACTAGGC	5.26	6.13	6.32	2.43	6.85	5.44	3.41	5.57	
CCGACGGGGGCAAGGTTACCATAACGCACAGCCA	2.54	3.79	3.51	2.32	3.35	3.09	1.26	1.78	
ATATGAAGGTTAGGGTCATTCAGAAAGTAGGGAA	3.58	4.37	3.36	2.29	5.38	4	3.15	4.12	
TTACCAAGGTGACCTGAGGTCGTTGATCCAACTC	3.13	3.18	2.35	0.664	3.64		3.94	3.65	4.87
CGAACTAGGTCACAGGACAGTGAAAGGCGACGTA	3.12	4.25	4.96	1.61	3.27	2.86	0.815	0.381	
ATATGTAGGTGAAGGGTCATTCAGGTTGGTTCGC	3.76	4.77	3.15	2.06	5.6	3.55	1.35	4.34	

Sequence	PBM binding z-score [1]	PBM binding z-score [2]	PBM binding z-score [3]	PBM binding z-score [4]	PBM binding z-score [5]	PBM binding z-score [6]	PBM binding z-score [7]	PBM binding z-score [8]	PBM binding z-score [9]
ATATGTAGGTTAGGGTCAATCAGAAAGTAGGGAA	3.59	4.12	3.71	1.23	5.05	3.83	2.6	2.43	
CTAACTAGGTCAAAGGACAGTGAAAGGCGACGTA	3.08	4.05	4.84	1.68	2.97	2.58	0.419	0.409	
CAAACTAGGTCACAGAGGTCAACGTCCGTGCGTA	5.75	7.28	8.09	3.2	7.63	4.9	3.25	5.58	
CCCCGGAGGACAGAAGGTCAGAGCTGTCCGCTTT	3.7	3.27	3.26	-0.968	1.78	2.21	0.211	0.277	
TCATATAGGTTAAGGTGAAAGTCGAACGATATGA	1.66	2.3	2.08	0.797	2.45	3.33	2.71	0.253	
TCTTATAGATCAATAGAGGTTAAGAAAGTGCGCT	1.22	1.04	0.633	0.906	1.75	2.49	0.125	0.336	
ATATGTAGGTTAGGGCCATTCAGAAAGTAGGGAA	1.13	0.818	0.94	0.769	0.668	1.47	0.811	0.685	
TCGAGTAGGCTACGGGGGCATTCAGGGATGAAGA	1.01	1.2	0.904	0.682	1.13	3.63	0.228	2.66	
CCTTACGGGTCAAGGTTATATCACGGGTGGTACG	3.52	4.98	4.79	0.822	5.52	3.11	0.96	1.54	
CCTTGCGGGTCACTGACAGGTTATAGCATTTGGA	2.97	5.46	4.17	1.77	4.49	2.8	0.354	0.664	
CTCTGTAGGTTAAGGGGGTCATTCAGTTTGAAAG	3.87	5.32	4.07	2.52	5.91	3.86	2.34	5.47	
CAAACTAGGTCACGAGGTCAAAGTCCGCTTCCCG	5.59	7.56	6.9	3.1	7.59	4.76	4.67	4.9	
CAAACTAGGTCAAGGTCAAATTCGGTTTGTGCCA	5.19	6.03	6.67	3.1	6.24	4.38	3.92	4.1	
ATCTCTAGGTAAAGGTCAGTGAAAGATCGATAGA	4.26	4.52	5.13	0.521	4.35	2.98	0.87	1.17	
ATCGAAAGGGCGTGAGGTGAGTATACAGAAAGGC	1.44	1.47	1.36	-0.0845	1.17	2.12	1.08	0.15	
TCTAGTTGGTCACGGAGGTCACACGCGACGGGTA	4.41	4.66	4.95	1.4	4.97	3.67	2.4	3.43	
AGTCAAAGTTCAGTAGGTAACGTAAGATTCAGCT	3.15	3.74	4.28	3.23	2.08	0.91	-0.604	2.23	
AGTCCAAGTTCACTAGGTAACGTAAGATTCAGCT	1.95	2.53	2.98	4.3	1.74	1.54	0.381	4.4	
ATCGAAAGGTCGACGAGTTGAGTATACACCGTTT	2.63	3.88	4.05	1.46	4.2	2.24	-0.136	2.1	
CTATGTAGGGTAAGGGGGTCATTCAGTTTGAAAG	4.04	5	3.92	2.91	5.44	3.99	2.95	6.62	

Sequence	PBM binding z-score [1]	PBM binding z-score [2]	PBM binding z-score [3]	PBM binding z-score [4]	PBM binding z-score [5]	PBM binding z-score [6]	PBM binding z-score [7]	PBM binding z-score [8]	PBM binding z-score [9]
GATCCAGGGTCAGCTAGAGGCCAGAGTATGGAAA	3.27	6.7	4.6	0.756	4.34	3.09	-0.172	0.674	
CAAACTAGGTCAAAGGTCAACGTCGAGCCAACCA	5.12	8.91	7.98	2.88	10.3	4.98	2.1	2.86	
CCTTACGGGTCACTCAAGGTTATAGCATCGGAGT	3.55	4.9	4.38	2.01	5.23		1.01	1.75	5.32
TCGAGTAGGTTACGGCGGCATTCAGGGATGAAGA	0.0882	0.396	0.134	-0.00856	0.642		-0.386	-0.475	-0.251
GATACAGGGTGAGCTAGAGGCCAGAGTATGGAAA	0.626	2.08	0.586	-0.965	0.342		-0.562	-0.731	-0.523
CGTCAAAGTTCACCTAAGGTAACGTAAAGCACGC	4.45	5.95	6.36	4.67	5.09		3.11	4.19	
CAAACTAGGTCAAAGGTCAAAGCCGAGCCAACCA	5.47	8.97	7.51	2.57	10.7		1.74	2.99	
TTACCAAGGTCAGCTGAGGTCGTTGATCCAACTC	4.61	5.52	6.14	2.79	4.69		3.51	4.14	
ATATGTAGGTTAGAGTCATTCAGAAAGTAGGGAA	0.746	0.752	0.891	0.428	0.703		0.254	0.387	
CCGAGTAGGTTACGAGGCGGCATTCAGTGCGAAT	0.155	0.238	0.173	0.159	0.329		-0.252	-0.284	
CAAACTAGGTCACCGTAAGGTCAAAGTCCGCATG	5.88	8.26	7.64	2.47	6.67		5.45	4.19	
CGTCCAAGGTCAAAGGTCAGGGAAGAGATGACGG	5.58	9.1	8.2	3.54	10.4		2.92	3.13	
CCTAGCAGGCCAATCGGGGTCACTCAAGGCTTGA	3.66	4.43	3.43	1.12	6.01		2.35	4	
CGTCCAAGGTCAGAGAGGTCATTGAATGCCGAGT	5.86	6.66	6.96	3.6	6.75		3.35	7.43	
TGAATGAGGTTAAAGGTCAGGGAACGTGGCGTCG	4.57	7.13	5.51	1.87		4.33	1.94	2.81	5.85
CGAACTAGGTCACCAGAACAGTGAAGAGGTTGGA	3.14	4.44	5.22	1.11		2.87	0.853	0.565	1.86
CGTCCAAGGTCAATGTTAGGTCAGTGAAAGCATT	5.33	7.45	6.89	3.6	5.27		3.81	2.78	
CCTACTGTGCCATTCAGAGGTCATTGATCATATG	4.39	4.2	2.75	1.79		3.38	2.43	3.56	4.25
